From PubChem BioAssay AID1159580 (chemical genetic matrix, 2015)
About 2,000 (36%) of roughly 5,500 compounds were called active. Roughly 18% stayed inconclusive and do not appear here. Rule as the data show it: active = normalized growth mostly below about 0.91 (no sharp cut-off); inconclusive = no clear call, values can overlap the other calls; inactive = mostly above about 0.92. Some of the results follow.

Test: chemical genetic growth profiling, strain panel (AID 1159580);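 also: tested at 20 µM; growth read once vehicle control cultures reached saturation at 30 °C; 1 = growth at the plate median or of vehicle wells; lower values mean less growth of the strain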
Settings: growth OD

Measured: normalized growth

Cc1onc(-c2ccccc2)c1-c1ccc(S(N)(=O)=O)cc1
inactive: S. cerevisiae deletion strains, locus YJR043C, strain POL32, stronger effect = lower value 0.993 | S. cerevisiae deletion strains, locus YJR075W, strain HOC1, stronger effect = lower value 1 | S. cerevisiae deletion strains, locus YKL009W, strain mrt4, stronger effect = lower value 0.993 | S. cerevisiae deletion strains, locus YKL068W, stronger effect = lower value 1 | S. cerevisiae deletion strains, locus YKL085W, strain MDH1 (second series), stronger effect = lower value 0.996 | S. cerevisiae deletion strains, locus YKL085W, strain MDH1, stronger effect = lower value 0.996 | S. cerevisiae deletion strains, locus YKL160W, strain elf1, stronger effect = lower value 1 | S. cerevisiae deletion strains, locus YKL190W, strain CNB1, stronger effect = lower value 1.01 | S. cerevisiae deletion strains, locus YKR001C, strain vps1, stronger effect = lower value 0.991 | S. cerevisiae deletion strains, locus YKR026C, strain gcn3, stronger effect = lower value 0.987 | S. cerevisiae deletion strains, locus YKR091W, strain srl3, stronger effect = lower value 0.999 | S. cerevisiae deletion strains, locus YLL001W, strain dnm1, stronger effect = lower value 0.994 | S. cerevisiae deletion strains, locus YLL026W, stronger effect = lower value 0.999 | S. cerevisiae deletion strains, locus YLL041C, strain sdh2, stronger effect = lower value 1 | S. cerevisiae deletion strains, locus YLR027C, strain aat2, stronger effect = lower value 1.01 | S. cerevisiae deletion strains, locus YLR039C, strain RIC1, stronger effect = lower value 1 | S. cerevisiae deletion strains, locus YLR058C, strain SHM2, stronger effect = lower value 1.01 | S. cerevisiae deletion strains, locus YLR102C, strain apc9, stronger effect = lower value 0.998 | S. cerevisiae deletion strains, locus YLR221C, strain rsa3, stronger effect = lower value 0.995 | S. cerevisiae deletion strains, locus YLR258W, strain gsy2, stronger effect = lower value 1.01 | S. cerevisiae deletion strains, locus YLR262C, strain YPT6 (second series), stronger effect = lower value 1.01 | S. cerevisiae deletion strains, locus YLR262C, strain YPT6, stronger effect = lower value 0.986 | S. cerevisiae deletion strains, locus YLR268W, strain sec22, stronger effect = lower value 0.99 | S. cerevisiae deletion strains, locus YLR320W, strain mms22, stronger effect = lower value 1 | S. cerevisiae deletion strains, locus YLR330W, strain CHS5, stronger effect = lower value 1.01 | S. cerevisiae deletion strains, locus YLR342W, strain FKS1 (second series), stronger effect = lower value 1 | S. cerevisiae deletion strains, locus YLR342W, strain FKS1, stronger effect = lower value 1 | S. cerevisiae deletion strains, locus YLR357W, strain rsc2, stronger effect = lower value 1.03 | S. cerevisiae deletion strains, locus YLR370C, strain arc18, stronger effect = lower value 0.999 | S. cerevisiae deletion strains, locus YLR371W, strain rom2, stronger effect = lower value 0.998 | S. cerevisiae deletion strains, locus YLR384C, strain iki3, stronger effect = lower value 1.01 | S. cerevisiae deletion strains, locus YLR418C, strain cdc73, stronger effect = lower value 0.963 | S. cerevisiae deletion strains, locus YML016C, strain PPZ1, stronger effect = lower value 1 | S. cerevisiae deletion strains, locus YML032C, strain rad52, stronger effect = lower value 0.996 | S. cerevisiae deletion strains, locus YML120C, strain ndi1, stronger effect = lower value 0.992 | S. cerevisiae deletion strains, locus YML124C, strain tub3, stronger effect = lower value 0.996 | S. cerevisiae deletion strains, locus YMR058W, strain fet3, stronger effect = lower value 1 | S. cerevisiae deletion strains, locus YMR078C, strain ctf18, stronger effect = lower value 1 | S. cerevisiae deletion strains, locus YMR125W, strain sto1, stronger effect = lower value 0.988 | S. cerevisiae deletion strains, locus YMR129W, stronger effect = lower value 0.967 | S. cerevisiae deletion strains, locus YMR205C, strain PFK2, stronger effect = lower value 1 | S. cerevisiae deletion strains, locus YMR223W, strain ubp8, stronger effect = lower value 0.997 | S. cerevisiae deletion strains, locus YMR231W, strain pep5, stronger effect = lower value 1 | S. cerevisiae deletion strains, locus YMR263W, strain SAP30, stronger effect = lower value 1 | S. cerevisiae deletion strains, locus YMR307W, strain GAS1, stronger effect = lower value 0.977 | S. cerevisiae deletion strains, locus YNL067W, strain RPL9B, stronger effect = lower value 1 | S. cerevisiae deletion strains, locus YNL071W, strain lat1, stronger effect = lower value 1.01 | S. cerevisiae deletion strains, locus YNL128W, strain TEP1, stronger effect = lower value 1.01 | S. cerevisiae deletion strains, locus YNL153C, strain GIM3, stronger effect = lower value 1 | S. cerevisiae deletion strains, locus YNL209W, strain ssb2, stronger effect = lower value 0.994 | S. cerevisiae deletion strains, locus YNL233W, strain BNI4, stronger effect = lower value 1.01 | S. cerevisiae deletion strains, locus YNL248C, strain rpa49, stronger effect = lower value 1 | S. cerevisiae deletion strains, locus YNL250W, strain rad50, stronger effect = lower value 0.991 | S. cerevisiae deletion strains, locus YNL271C, strain bni1, stronger effect = lower value 1.01 | S. cerevisiae deletion strains, locus YNL298W, strain CLA4, stronger effect = lower value 0.989 | S. cerevisiae deletion strains, locus YNL307C, strain MCK1, stronger effect = lower value 0.998 | S. cerevisiae deletion strains, locus YNL322C, strain KRE1 (second series), stronger effect = lower value 1.02 | S. cerevisiae deletion strains, locus YNL322C, strain KRE1, stronger effect = lower value 1.01 | S. cerevisiae deletion strains, locus YNR049C, strain mso1, stronger effect = lower value 1 | S. cerevisiae deletion strains, locus YNR052C, strain pop2, stronger effect = lower value 1 | S. cerevisiae deletion strains, locus YOL006C, strain TOP1, stronger effect = lower value 0.992 | S. cerevisiae deletion strains, locus YOL012C, strain htz1 0.783 | S. cerevisiae deletion strains, locus YOL147C, strain pex11, stronger effect = lower value 0.997 | S. cerevisiae deletion strains, locus YOR001W, strain rrp6, stronger effect = lower value 1 | S. cerevisiae deletion strains, locus YOR061W, strain CKA2, stronger effect = lower value 0.998 | S. cerevisiae deletion strains, locus YOR069W, strain VPS5, stronger effect = lower value 1 | S. cerevisiae deletion strains, locus YOR070C, strain gyp1, stronger effect = lower value 0.993 | S. cerevisiae deletion strains, locus YOR080W, strain dia2, stronger effect = lower value 0.998 | S. cerevisiae deletion strains, locus YOR083W, strain WHI5, stronger effect = lower value 0.997 | S. cerevisiae deletion strains, locus YOR106W, strain vam3, stronger effect = lower value 1.01 | S. cerevisiae deletion strains, locus YOR136W, strain idh2, stronger effect = lower value 0.992 | S. cerevisiae deletion strains, locus YOR144C, strain elg1, stronger effect = lower value 1 | S. cerevisiae deletion strains, locus YOR184W, strain ser1, stronger effect = lower value 0.992 | S. cerevisiae deletion strains, locus YOR265W, strain rbl2, stronger effect = lower value 1 | S. cerevisiae deletion strains, locus YOR270C, strain vph1, stronger effect = lower value 1.01 | S. cerevisiae deletion strains, locus YOR290C, strain snf2, stronger effect = lower value 1.01 | S. cerevisiae deletion strains, locus YOR316C, strain cot1, stronger effect = lower value 0.991 | S. cerevisiae deletion strains, locus YPL051W, strain arl3, stronger effect = lower value 1.01 | S. cerevisiae deletion strains, locus YPL055C, strain LGE1, stronger effect = lower value 1.01 | S. cerevisiae deletion strains, locus YPL078C, strain atp4, stronger effect = lower value 0.996 | S. cerevisiae deletion strains, locus YPL106C, strain sse1, stronger effect = lower value 0.984 | S. cerevisiae deletion strains, locus YPL240C, strain hsp82, stronger effect = lower value 0.991 | S. cerevisiae deletion strains, locus YPL241C, strain CIN2, stronger effect = lower value 1 | S. cerevisiae deletion strains, locus YPR119W, strain clb2, stronger effect = lower value 1 | S. cerevisiae deletion strains, locus YPR141C, strain kar3, stronger effect = lower value 0.996 | S. cerevisiae deletion strains, locus YPR163C, strain tif3, stronger effect = lower value 0.991 | S. cerevisiae deletion strains, locus YPR167C, strain met16, stronger effect = lower value 0.995 | S. cerevisiae deletion strains, strain wtn01, stronger effect = lower value 0.985 | S. cerevisiae strains, strain wild type, stronger effect = lower value 0.999
